Measured values reported in ChEMBL document CHEMBL5724796, “Tm Shift (DSF) assay results for EUbOPEN Chemogenomics Library” (2024).
Non-standard residues stand in square brackets, D forms with d. Residues, ends and D or L forms follow the SMILES beside them. *: point of attachment. Tyr(3-Cl) = N[C@@H](Cc1ccc(O)c(Cl)c1)C(=O)O; Benzoyl(3,5-Cl2) = O=C(c1cc(Cl)cc(Cl)c1)*; Lys(Et2) = CCN(CC)CCCC[C@H](N)C(=O)O; Gly(cPent) = N[C@H](C(=O)O)C1CCCC1; NH(propargyl) = C#CCN*

Tests used:
Details in all cases: Compound concentration 20.0 uM
[1] = molecular target: Tyrosine-protein kinase ABL1 (Homo sapiens) (UniProt P00519)
[2] = molecular target: Bromodomain-containing protein 4 (Homo sapiens) (UniProt O60885)
[3] = molecular target: Cyclin-dependent kinase 2 (Homo sapiens) (UniProt P24941)
[4] = molecular target: Casein kinase I isoform delta (Homo sapiens) (UniProt P48730)
[5] = molecular target: Glycogen synthase kinase-3 beta (Homo sapiens) (UniProt P49841)
[6] = molecular target: Mitogen-activated protein kinase 1 (Homo sapiens) (UniProt P28482)
[7] = molecular target: T1, Aurora kinase A (Homo sapiens) (UniProt O14965)
T1 sequence (whole entry): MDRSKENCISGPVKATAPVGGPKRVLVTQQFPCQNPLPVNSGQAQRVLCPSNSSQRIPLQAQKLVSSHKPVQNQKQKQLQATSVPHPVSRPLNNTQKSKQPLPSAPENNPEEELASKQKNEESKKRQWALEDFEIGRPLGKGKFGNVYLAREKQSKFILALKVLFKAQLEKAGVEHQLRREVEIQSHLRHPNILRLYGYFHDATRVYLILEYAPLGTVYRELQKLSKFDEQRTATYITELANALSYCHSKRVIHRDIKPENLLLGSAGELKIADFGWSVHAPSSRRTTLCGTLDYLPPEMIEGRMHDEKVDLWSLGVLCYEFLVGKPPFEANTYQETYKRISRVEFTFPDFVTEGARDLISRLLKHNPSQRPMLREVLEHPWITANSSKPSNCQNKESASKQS

[8] = molecular target: T2, Transcription intermediary factor 1-alpha (Homo sapiens) (UniProt O15164)
T2 sequence (whole entry): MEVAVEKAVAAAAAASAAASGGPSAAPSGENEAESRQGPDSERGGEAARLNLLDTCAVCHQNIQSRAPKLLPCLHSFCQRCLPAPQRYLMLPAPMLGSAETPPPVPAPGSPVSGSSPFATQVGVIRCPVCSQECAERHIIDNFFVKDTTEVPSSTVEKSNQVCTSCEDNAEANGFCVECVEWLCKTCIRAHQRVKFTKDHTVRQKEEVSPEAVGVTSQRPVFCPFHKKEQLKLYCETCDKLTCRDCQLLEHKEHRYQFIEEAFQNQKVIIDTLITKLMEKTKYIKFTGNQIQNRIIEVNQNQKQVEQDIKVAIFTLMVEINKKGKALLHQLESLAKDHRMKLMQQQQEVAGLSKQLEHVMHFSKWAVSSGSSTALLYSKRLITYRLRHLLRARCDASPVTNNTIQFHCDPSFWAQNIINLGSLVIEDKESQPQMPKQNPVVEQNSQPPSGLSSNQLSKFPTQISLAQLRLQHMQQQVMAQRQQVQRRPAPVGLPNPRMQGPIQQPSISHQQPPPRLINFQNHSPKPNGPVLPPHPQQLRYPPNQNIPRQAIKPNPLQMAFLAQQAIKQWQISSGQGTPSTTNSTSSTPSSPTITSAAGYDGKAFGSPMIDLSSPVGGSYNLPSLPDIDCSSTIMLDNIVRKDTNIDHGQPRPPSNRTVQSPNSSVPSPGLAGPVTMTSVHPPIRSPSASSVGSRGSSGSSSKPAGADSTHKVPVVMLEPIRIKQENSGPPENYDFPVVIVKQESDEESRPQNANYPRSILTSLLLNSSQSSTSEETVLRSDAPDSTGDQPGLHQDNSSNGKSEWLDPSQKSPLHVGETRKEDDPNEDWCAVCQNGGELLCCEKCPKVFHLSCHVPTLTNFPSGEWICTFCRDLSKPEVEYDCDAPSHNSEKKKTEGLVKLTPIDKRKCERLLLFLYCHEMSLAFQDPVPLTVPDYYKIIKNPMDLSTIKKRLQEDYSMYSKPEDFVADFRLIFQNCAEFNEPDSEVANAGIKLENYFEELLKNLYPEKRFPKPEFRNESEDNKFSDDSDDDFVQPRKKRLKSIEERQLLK

Sequence of Tyrosine-protein kinase ABL1 (Homo sapiens) (P00519 whole entry): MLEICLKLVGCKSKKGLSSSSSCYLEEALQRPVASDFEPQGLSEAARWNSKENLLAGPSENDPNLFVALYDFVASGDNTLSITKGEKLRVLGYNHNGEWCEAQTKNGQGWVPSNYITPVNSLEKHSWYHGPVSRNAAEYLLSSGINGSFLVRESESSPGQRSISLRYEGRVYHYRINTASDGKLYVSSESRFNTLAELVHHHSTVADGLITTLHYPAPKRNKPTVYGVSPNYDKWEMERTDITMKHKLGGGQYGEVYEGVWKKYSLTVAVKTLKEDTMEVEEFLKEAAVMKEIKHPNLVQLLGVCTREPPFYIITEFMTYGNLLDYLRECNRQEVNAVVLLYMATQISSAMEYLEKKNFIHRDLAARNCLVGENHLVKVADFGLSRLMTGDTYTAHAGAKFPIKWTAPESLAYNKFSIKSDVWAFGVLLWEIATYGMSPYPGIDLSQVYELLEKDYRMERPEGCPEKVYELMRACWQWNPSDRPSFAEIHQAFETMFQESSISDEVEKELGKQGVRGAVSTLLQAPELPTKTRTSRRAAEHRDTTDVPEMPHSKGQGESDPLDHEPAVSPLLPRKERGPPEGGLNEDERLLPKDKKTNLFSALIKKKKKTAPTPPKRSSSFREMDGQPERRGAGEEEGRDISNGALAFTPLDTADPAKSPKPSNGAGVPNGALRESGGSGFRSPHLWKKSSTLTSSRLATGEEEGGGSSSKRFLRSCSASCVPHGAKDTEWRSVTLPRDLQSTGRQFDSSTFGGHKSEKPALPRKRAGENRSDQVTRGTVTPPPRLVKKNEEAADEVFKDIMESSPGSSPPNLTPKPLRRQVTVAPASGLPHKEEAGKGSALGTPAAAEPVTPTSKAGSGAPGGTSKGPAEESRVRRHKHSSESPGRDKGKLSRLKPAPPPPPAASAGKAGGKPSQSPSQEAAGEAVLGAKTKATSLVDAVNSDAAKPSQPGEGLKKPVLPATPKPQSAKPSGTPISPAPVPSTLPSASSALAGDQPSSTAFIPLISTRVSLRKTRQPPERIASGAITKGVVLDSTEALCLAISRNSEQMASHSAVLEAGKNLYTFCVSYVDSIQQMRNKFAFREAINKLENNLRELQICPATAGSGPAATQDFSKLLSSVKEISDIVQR
Sequence of Casein kinase I isoform delta (Homo sapiens) (P48730 whole entry, looked up, canonical isoform): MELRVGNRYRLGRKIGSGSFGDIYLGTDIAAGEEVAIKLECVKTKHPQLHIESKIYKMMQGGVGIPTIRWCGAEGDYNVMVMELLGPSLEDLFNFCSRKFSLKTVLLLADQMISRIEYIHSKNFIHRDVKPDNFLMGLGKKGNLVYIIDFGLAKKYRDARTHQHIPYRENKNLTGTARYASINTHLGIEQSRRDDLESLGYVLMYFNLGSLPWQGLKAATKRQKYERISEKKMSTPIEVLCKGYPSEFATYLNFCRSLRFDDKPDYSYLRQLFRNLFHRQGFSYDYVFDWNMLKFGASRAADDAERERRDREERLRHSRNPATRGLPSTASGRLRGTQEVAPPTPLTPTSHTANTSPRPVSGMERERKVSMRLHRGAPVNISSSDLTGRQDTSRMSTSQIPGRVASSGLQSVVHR
Sequence of Glycogen synthase kinase-3 beta (Homo sapiens) (P49841 whole entry, looked up): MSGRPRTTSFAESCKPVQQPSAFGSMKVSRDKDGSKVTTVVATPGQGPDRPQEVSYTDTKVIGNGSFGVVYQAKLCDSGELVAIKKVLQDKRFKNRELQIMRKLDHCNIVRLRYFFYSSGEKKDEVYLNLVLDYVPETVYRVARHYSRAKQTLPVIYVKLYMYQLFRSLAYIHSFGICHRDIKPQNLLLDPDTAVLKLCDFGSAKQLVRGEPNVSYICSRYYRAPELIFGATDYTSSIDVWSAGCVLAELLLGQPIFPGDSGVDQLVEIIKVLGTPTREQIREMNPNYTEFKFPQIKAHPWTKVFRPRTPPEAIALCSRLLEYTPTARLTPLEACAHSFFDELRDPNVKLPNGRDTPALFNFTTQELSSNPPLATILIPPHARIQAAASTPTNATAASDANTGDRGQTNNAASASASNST
Sequence of Mitogen-activated protein kinase 1 (Homo sapiens) (P28482 whole entry): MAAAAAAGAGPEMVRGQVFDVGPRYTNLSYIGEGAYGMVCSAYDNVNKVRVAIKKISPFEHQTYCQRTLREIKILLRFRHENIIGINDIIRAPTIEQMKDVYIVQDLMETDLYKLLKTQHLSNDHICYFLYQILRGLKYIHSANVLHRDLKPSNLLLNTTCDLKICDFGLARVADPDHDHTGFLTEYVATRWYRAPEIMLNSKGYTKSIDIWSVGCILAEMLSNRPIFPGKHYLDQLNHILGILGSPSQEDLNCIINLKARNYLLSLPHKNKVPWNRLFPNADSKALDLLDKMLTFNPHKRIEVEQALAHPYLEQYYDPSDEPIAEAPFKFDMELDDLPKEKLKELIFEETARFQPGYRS

Structure (SMILES)	ΔTm [1] [°C]	ΔTm [2] [°C]	ΔTm [3] [°C]	ΔTm [4] [°C]	ΔTm [5] [°C]	ΔTm [6] [°C]	ΔTm [7] [°C]	ΔTm [8] [°C]
C[C@H](Nc1nc2c(cnn2C2CCCC2)c(=O)[nH]1)c1ccc(Cl)cc1	-2.54	-1.24	-1	0.11	-1.9	-7.46	-6.85	0.56
CCn1c(=O)c(C)cn(Cc2nnc(-c3ccc(F)c(O)c3F)s2)c1=O	0.41	-1.52	-0.07	0.26	0	-0.2	-0.34	-0.63
N=C(N)N/N=C/c1cccc(Cl)c1Cl	0.36	-1.26	-0.05	0.55	-0.98	0.2	-0.81	-0.47
C#CCNC(=O)[C@H](CO)NC(=O)[C@H](CCCCN(CC)CC)NC(=O)[C@@H](NC(=O)[C@@H](NC(=O)[C@H](Cc1ccc(O)c(Cl)c1)NC(=O)c1cc(Cl)cc(Cl)c1)C1CCCC1)[C@@H](C)CC ({Benzoyl(3,5-Cl2)}-[Tyr(3-Cl)][Gly(cPent)]I[Lys(Et2)]S-{NH(propargyl)})	0.75	-3.03	0.1	0.08	-0.72	0.49	-2.28	0
CCN(CCN(C)C)C(=O)CNCc1cc(C(N)=O)ccn1	0.33	-1.29	0.23	-0.08	0.25	-0.01	-1.34	-0.57
COc1cc(Nc2ncc(F)c(Nc3ccc4c(n3)N(COP(=O)(O)O)C(=O)C(C)(C)O4)n2)cc(OC)c1OC	2.78	0.11	5.51	0.24	-0.66	-0.75	13.3	-1.96
O=c1[nH]ccc2cc(F)c(NS(=O)(=O)c3ccc(N4CC[C@@H](O)C4)s3)cc12	0.78	-1.78	0.35	0.39	-0.79	0.11	-0.16	-0.69
COc1cc2c(NCC3CCN(C)CC3)cc(-c3ccc(C)o3)nc2cc1OCCCN1CCCC1	-0.17	-1.85	0.22	0.3	-1.71	0.07	0.46	-1.43
CC(=O)Nc1ccc(C(=O)Nc2ccc(F)cc2N)cc1	2.43	-2.84	-0.66	0.17	-3.79	-0.66	-2.46	-0.15
CS(=O)(=O)N1CCN(C(=O)c2cnc3ccc(F)cc3c2-c2ccc(C3(C#N)CC3)cc2)CC1	0.07	1.15	0.13	0.11	3.18	0.08	-1.44	0.3
C=CC(=O)Nc1cccc(-c2c[nH]cc2CN(C)CCN)c1	0.53	-1.27	0.4	-0.04	-1.22	0.08	-0.37	-1.19
O=c1[nH]c(N2CCC3(CC2)CN(CCO)c2cc(F)cc(F)c23)nc2c1CCCC2	0.43	-3.2	0.1	-0.13	-1.32	0.22	-0.79	-1.21
CCC1CCCCN1C(=O)n1ncc(C(O)(c2ccccc2)c2ccccc2)n1 (stereo not drawn)	-3.62	-3.03	-0.45	0.07	-6.94	0.16	-2.31	-1
C[C@H](N)C(=O)N1C[C@H](CCCB(O)O)[C@](N)(C(=O)O)C1	0.03	-2.12	-0.11	-0.32	-0.3	0.12	-2.46	-0.11
O=C(O)C1=CCCN(CCON=C(c2ccccc2)c2ccccc2)C1	0.08	-0.61	0.73	-0.14	0	0.02	-1.31	1.41
COc1ccccc1[C@H]1[C@H](C(=O)O)[C@H](c2ccccc2OC)[C@H]1C(=O)Oc1cccc2ccccc12	0.47	-2.56	-0.65	-3.09	0	-0.07	-2.4	-2.09
CC(=O)N[C@@H](CC(=O)O)C(=O)N[C@@H](CCC(=O)O)C(=O)N[C@H](C(=O)N[C@@H](CC(=O)O)C(=O)CCl)C(C)C	0.1	-2.64	-0.35	-0.06	0.4	-0.58	-1.91	-0.93
CC(C)NCC(O)COC(Cn1c2ccccc2c2ccccc21)Cn1c2ccccc2c2ccccc21 (stereo not drawn)	0.25	0	-0.87	-0.3	-5.02	-15	-0.78	-3.49
COC[C@@H]1CCCN1S(=O)(=O)c1ccc2c(c1)C(=O)C(=O)N2	0.35	-1.47	-0.41	0.01	-0.2	-0.37	-0.97	-0.89
O=C(NCCCc1ccccc1)c1cccc(-c2cc(O)c3ncccc3c2)c1	0.62	-0.53	0.91	0.06	0.84	0.32	-0.61	0.72
O=C(O)/C(S)=C/c1ccc(I)cc1	0.07	-3.45	-1.16	-0.16	-8.42	-1.42	0.99	-0.27
